In all, about 33,000 sequences were measured (“E-score (-0.5 to 0.5)”: median about -0.043, highest 2% from about 0.37 on). What follows is part of a selection rich in the highest values, with near analogues and random picks from the rest.
biological target: T1, Upc2 (UniProt Q12151); test: PBM E-score (8-mer binding enrichment) (E-score (-0.5 to 0.5)); higher = stronger / more preferred TF binding; details: protein concentration: 200 nM; construct: GST-full length
T1 sequence: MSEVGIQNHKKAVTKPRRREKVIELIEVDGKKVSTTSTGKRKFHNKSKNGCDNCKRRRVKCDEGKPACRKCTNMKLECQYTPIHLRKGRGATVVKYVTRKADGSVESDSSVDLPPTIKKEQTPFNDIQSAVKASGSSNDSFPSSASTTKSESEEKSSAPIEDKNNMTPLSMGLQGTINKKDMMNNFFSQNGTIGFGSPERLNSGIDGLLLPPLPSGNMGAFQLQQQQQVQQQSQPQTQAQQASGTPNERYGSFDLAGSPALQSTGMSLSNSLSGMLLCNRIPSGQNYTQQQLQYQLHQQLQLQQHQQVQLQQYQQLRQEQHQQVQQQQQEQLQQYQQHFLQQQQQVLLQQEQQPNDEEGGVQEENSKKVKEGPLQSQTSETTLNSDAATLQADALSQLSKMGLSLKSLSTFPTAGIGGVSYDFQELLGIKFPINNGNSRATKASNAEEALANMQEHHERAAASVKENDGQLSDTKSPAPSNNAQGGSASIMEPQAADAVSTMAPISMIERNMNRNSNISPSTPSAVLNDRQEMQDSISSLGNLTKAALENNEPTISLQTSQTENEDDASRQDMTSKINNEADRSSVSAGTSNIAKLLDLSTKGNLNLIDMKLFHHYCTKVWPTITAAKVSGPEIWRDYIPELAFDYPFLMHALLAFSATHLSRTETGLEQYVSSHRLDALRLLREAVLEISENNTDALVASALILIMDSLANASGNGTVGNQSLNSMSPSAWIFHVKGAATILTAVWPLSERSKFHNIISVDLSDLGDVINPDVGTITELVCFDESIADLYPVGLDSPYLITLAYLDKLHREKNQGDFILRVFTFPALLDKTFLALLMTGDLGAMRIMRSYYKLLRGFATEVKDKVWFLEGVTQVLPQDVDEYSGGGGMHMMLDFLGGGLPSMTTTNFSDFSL
Outline: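 Using PURExpress in vitro transcription/translation, GST-tagged yeast transcription factors were made in full-length or DNA-binding-domain form. These were applied at about 100-200 nM to double-stranded universal all-10-mer Agilent arrays, and bound protein was detected with fluorescent anti-GST. Scans were normalised with masliner before the Universal PBM Analysis Suite assigned E-scores to ungapped eight-base words pooled with their reverse complements.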

| Sequence | PBM E-score |
| --- | --- |
| GACCCGAA | -0.0162 |
| CGCGTACC | 0.302 |
| CAGTTTCA | -0.223 |
| AAAATACG | 0.346 |
| CGATACAA | 0.0776 |
| GGTCGTAA | 0.421 |
| ATCGTAAG | 0.354 |
| CAAGTAAA | 0.0181 |
| ATGGTACA | -0.173 |
| CGATACGC | 0.267 |
| CTCAATAA | -0.213 |
| GAATACTA | 0.104 |
| GCTTAGCA | -0.00347 |
| CGTACGGA | 0.382 |
| ACAACGAG | 0.257 |
| AAACGGGA | 0.369 |
| TACGATAA | 0.416 |
| GAGGGCGC | -0.0991 |
| TCATACGA | 0.469 |
| CATTAAGC | 0.0328 |
| CTATACTC | 0.0215 |
| ACGTACGC | 0.254 |
| TAATGCTA | -0.11 |
| CACGAGAA | 0.0693 |
| CGTATGAC | 0.42 |

| Sequence | PBM E-score |
| --- | --- |
| CCGGAGAC | -0.0181 |
| CAGTTTAG | -0.0566 |
| CTCTTCCA | -0.0797 |
| AATATACT | -0.0413 |
| CTCTCGTC | 0.0223 |
| GCATCGAA | 0.00261 |
| ACGAGGGA | 0.364 |
| CGTGATTA | 0.0822 |
| AGGAGCCT | -0.12 |
| CCCCTCTC | -0.185 |
| ATGGGCCC | -0.0858 |
| CTGCAGAC | -0.0383 |
| CAGAGATG | -0.222 |
| GGTACAAA | 0.0128 |
| TAACGTTA | 0.102 |
| ATTGTGCC | -0.149 |
| GTTAAAAA | 0.11 |
| CTACGAGC | 0.393 |
| CACATAGG | -0.207 |
| ACGAGCTA | 0.394 |
| CCCTACGG | -0.0948 |
| AGTTATAC | 0.333 |
| CGTCGTGA | 0.127 |
| AACGATGC | 0.352 |
| ACAAGCTC | -0.0437 |

| Sequence | PBM E-score |
| --- | --- |
| ACGACGCA | 0.389 |
| TGTATAAA | 0.156 |
| CTTCGTGC | -0.0549 |
| CATTTACC | -0.152 |
| ATACGGTC | 0.418 |
| AACGCGAA | 0.23 |
| AGTCTACA | -0.115 |
| TGTCGTAA | 0.433 |
| AGTTTAAA | 0.11 |
| CTACCGTA | 0.301 |
| TAACGATA | 0.387 |
| AACGATCA | 0.379 |
| ACTCGTAA | 0.433 |
| AAGGTACC | -0.0716 |
| CGTACATC | 0.352 |
| AACGTTCA | 0.212 |
| ATTATAAC | -0.061 |
| ACTATACG | 0.478 |
| CACGACAC | 0.114 |
| AAAGAAGT | -0.0114 |
| TAATTGGA | -0.00998 |
| CGTTCCCA | 0.373 |
| TACCTGCA | -0.0203 |
| GCTCGTCA | 0.0569 |
| GAATCGTA | 0.387 |

| Sequence | PBM E-score |
| --- | --- |
| CGCAAATA | 0.0612 |
| ACGAGTAC | 0.419 |
| CCATACGC | 0.322 |
| ATATACCG | 0.194 |
| ACCATACC | -0.0989 |
| AGCCAACC | 0.0299 |
| AAGGCCGT | 0.244 |
| ATATAGCA | -0.0248 |
| CTTCGCTC | 0.208 |
| CCGACGCG | 0.16 |
| ACTATACA | 0.11 |
| ACCGCTAC | 0.14 |
| ACGACACG | 0.295 |
| ATAGTATC | 0.0546 |
| AGATCGTC | -0.141 |
| TCGGTGCA | -0.104 |
| CGGAACGA | 0.468 |
| AGTAACCA | -0.164 |
| AGCGAACA | 0.19 |
| TACGAAAA | 0.411 |
| AAAATAGG | -0.0506 |
| CACTCGAA | 0.0152 |
| ATGACTAC | 0.0234 |
| ATATACGG | 0.456 |
| ACTACGAC | 0.272 |

| Sequence | PBM E-score |
| --- | --- |
| CAATAGAA | -0.241 |
| CCGTACAA | 0.413 |
| TCCGAGAA | 0.248 |
| GACCCACA | 0.0499 |
| ATATATCC | 0.0459 |
| GGTACGAA | 0.459 |
| GGAACGAA | 0.464 |
| AAACGAGT | 0.477 |
| AAGAGACG | 0.102 |
| GGGAACCA | -0.165 |
| CGTTCATC | 0.353 |
| CCGAGTGA | 0.102 |
| ACTATGAA | -0.0506 |
| CTATCGTC | -0.0375 |
| AGTCGTGA | -0.0656 |
| AGTTCGAA | 0.0491 |
| ATTGTTGG | -0.153 |
| ACGATTTG | 0.28 |
| CTAGCCCA | -0.335 |
| CCACGAGA | -0.277 |
| GTACGAAC | 0.467 |
| CCGTAAAA | 0.374 |
| ATTCGTGA | 0.0183 |
| GTCGTACA | 0.483 |
| CTTCGATC | 0.0841 |

| Sequence | PBM E-score |
| --- | --- |
| CTCGCTCC | 0.313 |
| ATTACGTA | 0.309 |
| AAACGAAC | 0.471 |
| ACTCCAAG | -0.152 |
| CACGAGCA | -0.0761 |
| AACGTTCG | 0.212 |
| ATAATTGC | -0.037 |
| AAGATCGG | -0.0541 |
| AAACGGTC | 0.344 |
| TACGATCA | 0.422 |
| AGTACGGA | 0.224 |
| CCGACAGG | -0.0268 |
| CTATCAGA | -0.13 |
| AATAAACG | 0.429 |
| TAATCTCA | -0.058 |
| TTCGACAA | 0.0423 |
| ACGAACCC | 0.301 |
| AAACGGTG | 0.386 |
| TAATACGA | 0.429 |
| GATCGTCC | -0.151 |
| AAGATCGT | 0.371 |
| AACCGTAC | 0.311 |
| CCGAGGCC | 0.102 |
| CTACGGGA | 0.00845 |
| ACGTTCAT | 0.169 |

| Sequence | PBM E-score |
| --- | --- |
| ACCGAACT | 0.0158 |
| CACGACAA | 0.0377 |
| GGTCCCCA | -0.24 |
| GAGAGGGA | -0.272 |
| GGTTCGTA | 0.445 |
| AGTACAAG | -0.052 |
| GATCTCCC | -0.162 |
| AAACGGTA | 0.367 |
| GCCGTTCA | 0.31 |
| CGAACGCG | 0.185 |
| GGGTCGGA | 0.0691 |
| CCTCGTCC | -0.3 |
| CCATGGAC | -0.201 |
| GTAAGCGA | 0.388 |
| CTTAAAAG | -0.0494 |
| CGCTTACA | 0.178 |
| GCAACTGA | 0.0086 |
| AGTCGTTA | 0.317 |
| GGCCATGA | -0.134 |
| ATGATCTA | -0.00479 |
| GGGTGCAC | -0.128 |
| CCCTCACA | -0.164 |
| GCGAGGAC | -0.102 |
| GCCTCGGA | 0.135 |
| ATGCGACG | 0.306 |

| Sequence | PBM E-score |
| --- | --- |
| CCCGTAGC | 0.0891 |
| AGGTTCAA | -0.0255 |
| CAGATGGC | -0.0004 |
| CTGTACAA | 0.0214 |
| ACTCGTAT | 0.483 |
| AGACTGCG | -0.17 |
| AACGATCG | 0.383 |
| CTACGGCC | -0.0664 |
| ACCAAACC | -0.0475 |
| CCTTGCCC | -0.056 |
| GACGAACA | 0.0681 |
| GTATCGAA | 0.142 |
| CGTATCAC | 0.364 |
| ACGTATAC | 0.445 |
| TCCACTCA | -0.17 |
| AGCTGTAT | -0.0312 |
| CTTCGTAC | 0.458 |
| CGTAAAAG | 0.405 |
| AACGATAG | 0.404 |
| CGAATTCA | 0.0713 |
| AAGCTACA | -0.125 |
| AGTGCAGC | -0.22 |
| AGGTGCTG | -0.387 |
| AGCAAGTC | -0.148 |
| CCAGTGAC | -0.217 |

| Sequence | PBM E-score |
| --- | --- |
| CGGACGAC | -0.21 |
| CGCTGGAA | -0.186 |
| CCGTACGC | 0.308 |
| CCTCGTTA | 0.399 |
| ATTACCGC | 0.0457 |
| GGTCCACA | -0.166 |
| CTCGTATC | 0.473 |
| ACGACCGC | 0.359 |
| AGTATGCA | -0.3 |
| AATCTGAA | -0.00542 |
| AGTACAAA | -0.013 |
| CATCAGCC | -0.104 |
| AACAAGGC | -0.167 |
| GCCGGGTA | -0.143 |
| TAGAAACA | 0.0409 |
| CTAATGTC | -0.171 |
| CCGAGGTA | 0.125 |
| CCGAGCTA | 0.0202 |
| CAATCGTA | 0.4 |

Reference: the supplement of paper PMC3334620
